Results on 18 compounds are retold here after PubChem BioAssay (NCATS).

Assay [1] concerns the target Cellular tumor antigen p53 (Homo sapiens) (UniProt P04637). The experiment in a line: Primary qHTS for small molecule compounds that upregulate eGFP-tagged delta133p53alpha (in N-terminal) cells. (AID 2060322). Further: nearly all actives have a fitted effect of over 75% in size. Further: potency means the concentration at half of the fitted maximal effect.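 On activation: cells pre-induced with doxycycline then dosed without doxycycline; series mostly up to about 56 µM; 0% = DMSO vehicle and 100% = reference activator.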 The conditions noted are these: NCI-H358 eGFP-delta133p53alpha fluorescence, 24 h; activation: active compounds read high. Summed up: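 NCI-H358 cells pre-induced 24 h with 10 ng/ml doxycycline for eGFP-delta133p53alpha, plated dox-free and exposed 24 h at 37C to titrated compounds. Fixed, Hoechst-stained; gated GFP peak intensity by laser scanning cytometry, normalized to DMSO (0%) and 57.5 uM 5-azacytidine (100%).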
On the technique in general: In qHTS, concentration-response curves come from the screen itself.

Assay [2] has as its target Aldehyde dehydrogenase, mitochondrial (Homo sapiens) (UniProt P05091). The experiment in a line: qHTS for Inhibitors of the Aldehyde Dehydrogenase Family (ALDH2) Primary screen (AID 2061308).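 Further: plate controls were vehicle for no effect and reference inhibitor for full effect; nearly all actives have a fitted effect of over 55% in size.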
Assay [3] addresses Retinaldehyde dehydrogenase 3 (Homo sapiens) (UniProt P47895). Briefly: qHTS for Inhibitors of the Aldehyde Dehydrogenase Family (ALDH1A3) Primary screen (AID 2061315).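 Further: plate controls were DMSO vehicle for no effect and reference inhibitor for full effect.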
Assay [4] in a line: BET inhibitor-based combinations targeting novel dependencies in MECOM-rearranged (r) AML: OCI-AML3 cell line (AID 2202232). Further: nearly all actives have a fitted effect of over 35% in size. Further: potency means the concentration at half of the fitted maximal effect. The conditions noted are these: Potency: OCI-AML3 viability. In outline: (§1)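 A 48 hr incubation preceded viability reading by CellTiter-Glo, with 15 min room-temperature development. Dose series had 11 points; normalization used DMSO and empty wells; AUC was computed and mean-centered per line as Z-AUC.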

The nature of assay [5]: BET inhibitor-based combinations targeting novel dependencies in MECOM-rearranged (r) AML: MV-4-11 cell line (AID 2202233). Further: nearly all actives have a fitted effect of over 45% in size. Further: potency means the concentration at half of the fitted maximal effect. Summed up:
(§2)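 Each compound is tested in an 11-point concentration series against 500 seeded cells/well for 48 hr. The luminescent viability signal is normalized to DMSO and blank wells, then reduced to AUC and a cell-line-centred Z-AUC.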

Assay [6] is described as follows: BET inhibitor-based combinations targeting novel dependencies in MECOM-rearranged (r) AML: HNT-34 cell line (AID 2202234). Further: nearly all actives have a fitted effect of over 35% in size. Further: potency means the concentration at half of the fitted maximal effect. Summed up: as §2
A short description of assay [7]: BET inhibitor-based combinations targeting novel dependencies in MECOM-rearranged (r) AML: UCSD-AML1 cell line (AID 2202235). Further: nearly all actives have a fitted effect of over 40% in size. Further: potency means the concentration at half of the fitted maximal effect. In outline:
as §2

Assay [8] in a line: BET inhibitor-based combinations targeting novel dependencies in MECOM-rearranged (r) AML: AML-191 cell line (AID 2202236; further: nearly all actives have a fitted effect of over 35% in size; further: potency means the concentration at half of the fitted maximal effect). Summed up:
as §1

Assay [9] is described as follows: BET inhibitor-based combinations targeting novel dependencies in MECOM-rearranged (r) AML: AML-194 cell line (AID 2202237; further: nearly all actives have a fitted effect of over 40% in size; further: potency means the concentration at half of the fitted maximal effect). In outline:
as §1

Assay [10] in a line: BET inhibitor-based combinations targeting novel dependencies in MECOM-rearranged (r) AML: SET-2 cell line (AID 2202231).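 Further: plate controls were DMSO treated cells for no effect and wells without cells for full effect; nearly all actives have a fitted effect of over 35% in size.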 The settings on record: SET-2 AML cells viability, CellTiter-Glo luminescence, 48 h; viability: active compounds read low, series mostly up to about 46 µM. In outline: as §1
A general note: ATP-based viability assays read luminescence as a measure of living cells.

Several values for one entry are separate records, joined by “and”; a condition that tells them apart may be missing. Identical values can stand only once. Records with an inconclusive call do not appear. Unmarked numbers belong to inactive results. Activity calls are given as the source filed them. The call rests on the fitted dose curve; in most records, active means well fitted curve in the direction sought with a large enough effect; inconclusive means small, poorly fitted or top-dose-only effect, or another doubt; inactive means no such curve, though single readings can be large; an effect the other way counts as inactive or inconclusive.

Cellular tumor antigen p53 (Homo sapiens), sequence (P04637 whole entry, looked up): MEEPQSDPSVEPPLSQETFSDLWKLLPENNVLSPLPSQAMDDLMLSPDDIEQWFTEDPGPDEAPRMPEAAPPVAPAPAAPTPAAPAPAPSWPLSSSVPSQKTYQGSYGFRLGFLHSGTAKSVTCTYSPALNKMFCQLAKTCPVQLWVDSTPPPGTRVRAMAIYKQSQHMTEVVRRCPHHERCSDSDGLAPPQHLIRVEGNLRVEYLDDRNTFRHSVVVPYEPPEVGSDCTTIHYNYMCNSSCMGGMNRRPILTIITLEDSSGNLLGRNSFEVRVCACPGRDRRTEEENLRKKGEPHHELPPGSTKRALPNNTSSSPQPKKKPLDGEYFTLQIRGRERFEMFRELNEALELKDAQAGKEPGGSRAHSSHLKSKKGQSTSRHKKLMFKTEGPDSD

As to `Nc1cccc(-c2cc3c(Oc4cccc(O)c4)ncnc3[nH]2)c1`, the activation in [1] is -3.57%. Further, the Potency entry in [2] and in assay [3] was “inactive” in each case. Moreover, the Potency was 13.2 µM (active) in [4]; 2.95 µM (active) in [5]; 0.468 µM (active) in assay [6]; 8.33 µM (active) in assay [7]; 3.32 µM (active) in [8]; 5.9 µM (active) in assay [9].
For the compound `CC(C)[C@@H](CS(=O)(=O)C(C)C)N1C(=O)[C@@](C)(CC(=O)O)C[C@H](c2cccc(Cl)c2)[C@H]1c1ccc(Cl)cc1`, the activation in assay [1] is 0.955% and -3.88%. In addition, the Potency entry in assay [2] and in [3] was “inactive” each time. Further, the Potency in [4] was 2.35 µM (active); in assay [5], 1.86 µM (active); in assay [6], 1.66 µM (active); in assay [7], 1.86 µM (active); in assay [9] it was 2.35 µM (active).
For the compound `Cc1ccccc1-n1c(Cn2nc(-c3cccc(O)c3)c3c(N)ncnc32)nc2cccc(C)c2c1=O`, the activation in assay [1] was 21.6% and 16.7%. Moreover, the Potency entry in assay [2], in assay [3] and in [9] was “inactive” throughout. The Potency is 1.86 µM (active) in assay [4], 0.296 µM (active) in [5], 14.8 µM (active) in [6] and 14.8 µM (active) in assay [8].
Regarding `Cc1ccc(-c2ccc3c(ccc4sc5c(c43)NC[C@@H](C)NC5=O)n2)cn1`, in assay [1], the activation was 8.04%. For the same compound, the Potency result in assay [2] and in assay [3] was “inactive” in each case. The Potency in assay [4] is 18.6 µM (active); in assay [5] it was 20.9 µM (active); in assay [6], 26.3 µM (active); in assay [8], 26.3 µM (active); in [9], 26.3 µM (active).
For `Fc1ccc(-c2nc(-c3ccccc3F)[nH]c2-c2ccncc2)cc1`, the activation in assay [1] was 17%. Also, the Potency result in assay [2], in [3], in assay [4], in assay [5], in [6] and in [8] was “inactive” in each case. Besides, the Potency entry in assay [9] was “inactive”. The Potency in assay [7] was 4.17 µM (active).
`CCN1CCC(n2cc(CNc3cc(Cl)c4ncc(C#N)c(Nc5ccc(F)c(Cl)c5)c4c3)nn2)CC1`: the Potency in [1] is 16.9 µM (active); in assay [4], 16.6 µM (active); in assay [5], 20.9 µM (active). Also, the Potency result in [2], in assay [3] and in assay [7] was “inactive” in each case.
`CN(C)c1ccc(C2Nc3ccc4ccccc4c3C3=C2C(=O)CC(C)(C)C3)cc1Br` (stereo unspecified): the activation in [1] is 5.76% and 26.3%. The Potency entry in assay [2], in assay [3] and in assay [8] was “inactive” in each case. Further, in [10], the viability (as a rule, a read-out of living cells in per cent, often relative to untreated cells) was 107%.
Take `Cn1cc(-c2[nH]c3cc(NC(=O)[C@H](N)C4CCCCC4)cc4c3c2C=NNC4=O)cn1`: in assay [1], the activation is 23.5%. Also, the Potency entry in [2] and in [3] was “inactive” throughout. For the same compound, the Potency in assay [4] was 5.25 µM (active); in [5] it was 0.263 µM (active); in assay [6] it was 1.05 µM (active); in assay [7], 1.05 µM (active).
With `COc1nc(-c2ccc3c(c2)OCO3)n(-c2ccc(NC(=O)CSc3ccccc3)cc2)n1`, the activation in assay [1] is 2.57% and -11.7%. The Potency entry in assay [2], in assay [3], in assay [7] and in assay [9] was “inactive” each time. The viability in [10] is 97.5%.
For `CC(C)c1cc(CNc2nc(Nc3cc(C4CC4)[nH]n3)cc(N3CCN(C)CC3)n2)on1`, the Potency is 4.26 µM (active) in assay [1]; 4.68 µM (active) in assay [4]; 0.0742 µM (active) in assay [5]; 0.0934 µM (active) in [6]; 0.742 µM (active) in assay [7]; 0.0833 µM (active) in assay [8]. The Potency in [9] was 0.0934 µM (active). Moreover, the Potency result in [2] and in assay [3] was “inactive” in each case.
Turning to `CC(=O)O[C@]1(C(C)=O)CC[C@H]2[C@@H]3C[C@H](C)C4=CC(=O)CC[C@]4(C)[C@H]3CC[C@@]21C`, in [1], the activation was -7.53% and -21%. For the same compound, the Potency entry in assay [2] and in assay [3] was “inactive” throughout. Moreover, the Potency in [4] was 14.8 µM (active); in assay [5], 18.6 µM (active); in assay [6], 8.33 µM (active); in assay [7] it was 10.5 µM (active); in assay [8], 9.34 µM (active).
On to `COCCOc1ccc2c(c1)ncn2-c1ccc2cccc(N3CCC(N)CC3)c2n1`, for which the Potency in assay [1] is 16.9 µM (active); in [4], 9.34 µM (active); in assay [5], 0.0186 µM (active); in assay [6], 7.42 µM (active); in assay [7], 5.25 µM (active); in [8] it was 2.09 µM (active). In addition, the Potency in assay [9] is 2.35 µM (active). Further, the Potency result in assay [2] and in assay [3] was “inactive” each time.
For the compound `Cc1nc(NC(=O)N2CCCC2C(N)=O)sc1-c1ccnc(C(C)(C)C(F)(F)F)c1` (stereo unspecified), in assay [1], the activation is -0.893%. Further, the Potency result in assay [2] and in assay [3] was “inactive” throughout. Moreover, the figures for the Potency in assay [4] and in assay [5] were 2.63 µM (active) and 16.6 µM (active), respectively.
With `CCn1nc(C2CCN(C(=O)CCO)CC2)nc1-c1cnc(N)c(-c2nnc(C(C)(C)C)o2)n1`, in assay [1], the activation was 6.33%. Also, the Potency result in assay [2] and in [3] was “inactive” each time. The Potency in assay [4] is 1.18 µM (active); in assay [5], 5.9 µM (active); in assay [6] it was 16.6 µM (active); in assay [7] it was 5.9 µM (active).
In the case of `NC(=O)c1c(OCc2c(F)cc(Br)cc2F)nsc1NC(=O)NCCCCN1CCCC1`, in assay [1], the activation is 9.77%. Also, the Potency result in assay [2] and in assay [3] was “inactive” in each case. For the same compound, the Potency in [4] is 20.9 µM (active); in [5], 20.9 µM (active); in [6], 23.5 µM (active); in assay [9] it was 26.3 µM (active).
Take `COc1nccc(-c2c(-c3ccc(F)cc3)ncn2C2CCNCC2)n1`: the activation in assay [1] is 2.68%. For the same compound, the Potency entry in assay [2], in assay [3] and in [4] was “inactive” in each case. Moreover, the Potency was 20.9 µM (active) in [5], 16.6 µM (active) in [7] and 20.9 µM (active) in assay [8].
In the case of `Cc1nn(Cc2ccccc2Cl)c(C)c1CN(C)CC(O)COc1ccc(Cl)cc1` (stereo unspecified), the activation in [1] was 32.2%. The Potency result in assay [2], in assay [3] and in assay [7] was “inactive” each time. The Potency was 16.6 µM (active) in [4], 20.9 µM (active) in assay [5], 20.9 µM (active) in [6] and 23.5 µM (active) in [8].
Take `Cc1cc2c(F)c(Oc3ncnn4cc(OCC(C)OC(=O)C(C)N)c(C)c34)ccc2[nH]1` (stereo unspecified): the activation in [1] was -1.79%. Moreover, the Potency result in [2] and in [3] was “inactive” throughout. Further, the Potency in [4] and in assay [5] was 11.8 µM (active) each time.
